KDM5B inhibitor: blocks human KDM5B histone demethylase activity; Q9UGL1; KDM5B demethylase, FDH-coupled NADH fluorescence (FDH is formaldehyde dehydrogenase); Potency, µM (titrated, usually from 57.7 µM), actives largely listed as inhibitors; 220,000 tested, 2.6% active; AID 1347165; also: potency is read from the fitted curve at half-maximal effect; 0% is about no effect; nearly all actives have a fitted effect of over 70% in size
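Inhibition is measured as reduced NADH fluorescence generation from FDH coupling to formaldehyde release. Truncated KDM5BΔAP at 200 nM final acts on H3K4me3 peptide (12.5 µM in substrate mix) in pH 7.5 HEPES buffer with Tween-20, 30 min, room temperature.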
IP6K1 inh: blocks human inositol hexakisphosphate kinase 1 | Q92551 | 140,000 tested, 0.81% active | IP6K1 kinase, ADP-Glo luminescence, 2 h; active compounds read low | activity change, % (series mostly up to about 58 µM); in the data active = activity change below about -25%; also: % is scaled to controls: 0 for no effect and ±100 for the full control effect
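ADP-Glo luminescence measures ADP made by human IP6K1 during a 2 h RT reaction with ATP/IP6 (mix at 1.3 mM/130 uM); top library doses 57.5 and 19.1 uM final.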
HEK293 viab: cell viability loss counter-screen. HEK-293-SNCA-luc viability, GF-AFC fluorescence, 24 h. 150,000 tested, 0.12% active. Potency, µM (series often up to 57.1 µM), inactives show top-dose activity change, negative = cytotoxicity, actives largely listed as cytotoxic;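 also: potency is read from the fitted curve at half-maximal effect; 0% = DMSO-treated cells and -100% = medium-only wells without cells; nearly all actives have a fitted effect of over 30% in size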
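HEK-293-SNCA-luc cells (1500/well) plated 24 h, then exposed 24 h to a dilution series; GF-AFC added 30 min at 37C, fluorescence 405/540 nm; normalised to medium-only and DMSO wells, Hill fit.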
SNCA expr inh: inhibitors of alpha-synuclein (SNCA) gene expression; AID 1671194; HEK-293 SNCA-luciferase knock-in, luminescence, 24 h; 140,000 tested, 0.17% active; Potency, µM (doses to about 57.2 µM), without a hit: top-dose activity change, negative = inhibition, usual class: inhibitors;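 also: potency is read from the fitted curve at half-maximal effect; plate controls were DMSO cells for no effect and cell-free wells for full effect; nearly all actives have a fitted effect of over 45% in size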
An asterisk follows results filed as active; i = inactive; u = inconclusive; x = no result given; ! = not confirmed by another sample; [ ] = remark or other dose. Compounds with a hit are over-represented: about 2.8% of the library has one in this group of screens. Unless noted, calls follow the shape of the dose curve; as a rule, active = well fitted curve in the direction sought with a large enough effect; inconclusive = small, poorly fitted or top-dose-only effect, or another doubt; inactive = no such curve, though single readings can be large; an effect the other way counts as inactive or inconclusive.

SMILES	KDM5B inhibitor	IP6K1 inh	HEK293 viab	SNCA expr inh
CC(=O)c1c(C)nn(C(C)CC(=O)N2CCc3c(nc(N)[nH]c3=O)C2)c1C (stereo unspecified)	i	2	3%	-4%
CN(C)C[C@@H]1CN(Cc2ccccc2)C[C@H]1NC(=O)c1ccn(C)n1	i	2	5%	22%
CC(C)NC(=O)c1nc(-c2cccc(F)c2)c2cnccn12	32µM*	13	u	-12%[87.6 µM]
O=c1c2nc(-c3ccccc3F)ccc2ncn1Cc1ccccn1	u	-4	-1%[87.6 µM]	4%[87.6 µM]
CCC(=O)Nc1ccc2c(ccn2CCN2CCOCC2)c1	i	x	x	x
COCCNc1ncc(-c2cccc(N[S+](C)(=O)[O-])c2)c2c1OCC2	35µM*	-6	-1%[87.6 µM]	101%[87.6 µM]
O=C(Cc1c[nH]c2ncc(-c3ccccc3F)cc12)NCc1cccnc1	28µM*	-16	-12%[87.6 µM]	u
COc1ccc(-c2ccnc3nc(C4CCC4)nn23)c(F)c1	28µM*	11	-11%	-5%
CN1C(=O)c2cccn2CC1CNC(=O)C1(S(=O)(=O)c2ccc(Cl)cc2)CC1 (stereo unspecified)	i	-1	-5%	-7%
Cc1ccc2[nH]c(=O)c(CCC(=O)N3CCN(CC(C)C)CC3)cc2c1	22µM*	29	13%	13%
COc1cccc(-c2ccnc3nc(-c4cccs4)nn23)c1	u	12	-19%	81%
O=C1N(Cc2ccccn2)C[C@H]2CN(Cc3ccc(C(F)(F)F)cc3)CCN12	i	-14	-5%[87.6 µM]	u
COc1ccc(N2CC(c3noc(-c4ccc5c(c4)OCO5)n3)CC2=O)cc1OC (stereo unspecified)	u	-8	0%	0%
C=CCOc1cc(C)c2c(c1C)[C@H](O)C([C@H](C)C(=O)NCCOC)CC2 (stereo partly specified)	i	-3	1%[87.6 µM]	14%[87.6 µM]
COc1ccc(OC)c(NC(=O)Cn2c(N3CCc4ccccc4C3)nc(C)cc2=O)c1	28µM*	22	u	u
CC(C)NC(=O)N1CCC2(CC1)CC(N(C(=O)c1ccccc1)C1CC1)CCO2 (stereo unspecified)	i	-5	5%	9%
COc1ccc(CN2CCC[C@H]2c2nc(-c3ccc(N4CCC(C(N)=O)CC4)nc3)no2)c(O)c1	i	12	4%	3%
CCCNc1cc(N2CCC(CCC(=O)NCc3ccccc3)CC2)ncn1	i	17	12%	2.5µM*
COCC(=O)N1CC[C@@H](CC(=O)O)[C@@H](CC2=NCCc3cc(OC)ccc32)C1	u	8	2%[87.6 µM]	12%[87.6 µM]
Cc1ccc(S(=O)(=O)N2CCc3nc4cc[nH]n4c(=O)c3C2)cc1C	25µM*	6	3%	-3%
O=C(O)c1ccc(-c2nc3ncccc3[nH]2)cc1	28µM*!	7	13%[87.6 µM]	-10%[87.6 µM]
O=C(Cc1cccs1)NC(C(=O)Nc1ccc2c(c1)OCO2)c1ccccc1 (stereo unspecified)	i	x	x	x
COc1ccc(F)cc1-c1ncc2c(n1)OCCN(c1cccc(C(F)(F)F)c1)C2=O	40µM*	-6	-9%[87.6 µM]	u
CC(C)c1cccc(C(C)C)c1NC(=O)N1CCc2c(c3cc(F)ccc3n2C)C1	25µM*	-3	-12%	-3%
C/C(=N\NC(=S)Nc1cccc(C)c1)c1ccc(Br)cc1	i	x	x	x
SMILES	KDM5B inhibitor	IP6K1 inh	HEK293 viab	SNCA expr inh
COCCN1CC(CO)C2(CCN(C(=O)CCn3cc(C)cn3)CC2)C1 (stereo unspecified)	u	12	-4%	5%
CCc1noc(-c2cccn3c(CNC(=O)c4ccc(F)c(F)c4)nnc23)n1	4µM*	-2	-13%	-22%
CSCC[C@@H]1NC(=O)c2cc(NC(=O)c3ccc4ccn(C)c4c3)ccc2NC1=O	25µM*	-14	1%	-6%
COc1ccc(-c2ccc3nnc(CNC(=O)c4cc(Cl)ccc4F)n3n2)cc1	28µM*	-13	15%	3%
Cc1cc(CNC(=O)C(C)Cn2nc(C)nc2C)c2[nH]c(-c3ccccc3)c(C)c2c1 (stereo unspecified)	i	13	-23%	15%
COc1cc(-c2cc3c(nc2OC)nc(CC2CC2)n3C)ccn1	40µM*	5	-4%[87.6 µM]	120%[87.6 µM]
OCC1CCCN(c2ccc(-c3nc(-c4cccc(C(F)(F)F)c4)no3)cn2)C1 (stereo unspecified)	28µM*	-2	1%	48%
Cc1ccc(CN2CCc3nc(C(=O)Nc4ccc(Cl)cc4)oc3CC2)cc1	35µM*	-6	-4%[87.6 µM]	-17%[87.6 µM]
CN1CCN(c2cc(=O)c3ccnc(-c4ccccc4O)c3o2)CC1	u	-15	-2%[87.6 µM]	3%[87.6 µM]
C#CCNC(=O)c1nc(-c2cccc(F)c2)c2cnccn12	35µM*	0	9%[87.6 µM]	-2%[87.6 µM]
Cc1cccc(-c2noc([C@@H]3C[C@@H](O)CN3Cc3cccc(C#N)c3)n2)c1	i	9	-12%[87.6 µM]	99%[87.6 µM]
Cc1ncc(C(=O)N2CCC3(CC2)[C@H](O)C[C@@H]3OCCO)c(=O)[nH]1	i	14	-2%	-27%
COc1ccc(C(=O)N2CC(c3noc(C4CCCN4CC4CC4)n3)C2)cc1 (stereo unspecified)	i	3	-3%[12.5 µM]	12%
O=C(Oc1ccc2c(=O)c(Oc3ccc(F)cc3)coc2c1)c1ccccc1F	i	x	x	x
COc1cc(-c2ccnc3nc(-c4cccs4)nn23)cc(OC)c1OC	14µM*	1	-1%	71%
CN(C)CCCNc1nc(-c2ccccc2)nc2ccccc12	i	x	x	x
CCCS(=O)(=O)N1CC[C@@H](CC(=O)O)[C@@H](CC2=NCCc3cc(OC)ccc32)C1	32µM*	-2	0%[87.6 µM]	-2%[87.6 µM]
C[C@@]1(O)CCN(C(=O)CCc2ccc(-c3cccs3)o2)C[C@@H]1O	13µM*	0	-10%	-1%
O=C(c1ccsc1)N1CCC(Nc2cccnc2)C1 (stereo unspecified)	13µM*	5	-17%	-25%
COC(=O)CNC(=O)c1nc(-c2ccccc2)c2ccccn12	i	16	4%[87.6 µM]	-7%[87.6 µM]
O=C(N[C@@H](Cn1cc(Cl)c(=O)[nH]c1=O)C(=O)O)C1CCCC1	i	10	4%[87.6 µM]	-9%[87.6 µM]
COC(=O)CNC(=O)c1cc(C(C)(C)C)nc2c1cnn2C	89µM*	-1	-2%	10%
Cn1nnnc1C1CCCN(C(=O)C2CCCC2)C1 (stereo unspecified)	28µM*	-11	14%	-14%
CN(C)c1ncc2c(n1)C(C)(C(=O)Nc1cccc(F)c1)CCC2 (stereo unspecified)	32µM*	11	1%[87.6 µM]	u
COCCNC(=O)Cc1c[nH]c2ncc(-c3ccccc3C)cc12	u	-18	1%[87.6 µM]	0%[87.6 µM]
O=C(Cc1c[nH]c2ncc(-c3cccnc3)cc12)Nc1ccc(F)cc1	i	-17	-8%[87.6 µM]	-18%[87.6 µM]
C1=C(c2nc(-c3cncnc3)cc3c2ccn3Cc2cccnc2)CCOC1	u	0	-5%[87.6 µM]	9%[87.6 µM]
COc1ccc(NC2CCCN(C(=O)COc3ccc(C)cc3)C2)cc1 (stereo unspecified)	i	x	x	x
